Experimental data: PubChem BioAssay (Tox21)
Values joined by “and” are separate entries in the source; they are usually repeats but may differ in a detail not shown here. Equal entries are not always repeated. Inconclusive results are not listed. Where a structure was tested more than once in an assay, its records may differ in their call. Active and inactive are the calls of the source. Unless noted, calls come from the whole dose curve; as a rule, active = well fitted curve in the direction sought with a large enough effect in the repeat runs; inconclusive = weak or mixed curves; inactive = no such curve, though single readings can be large; an effect the other way counts as inactive or inconclusive.

Experiments:
[1] = qHTS assay to identify small molecule agonists of the estrogen receptor alpha (ER-alpha) signaling pathway in the presence of an antagonist - cell viability counter screen (AID 1259386);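 note: cells exposed to compounds for 22 h at 37 °C before the viability read; nearly all actives have a fitted effect of over 30% in size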; note: potency is the fitted concentration of half-maximal effect
Method in brief: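 Cells are starved of estrogens for 5 days in charcoal-stripped serum, seeded for 24hr and co-treated with ICI-182,780 (10.0nM final) and test compounds. After 22hr at 37C, viability is read as CellTiter-Fluor fluorescence.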

[2] = qHTS assay to identify small molecule antagonists of the progesterone receptor (PR) signaling pathway - cell viability counter screen (AID 1346798); note: nearly all actives have a fitted effect of over 50% in size; note: potency is the fitted concentration of half-maximal effect
Method in brief: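 Luminescence readout (CellTiter-Glo, 30 min, RT) of viability in PR-UAS-bla HEK293T cells exposed to compound and R5020 agonist for 16 hr at 37C, 5% CO2; run in the same wells as the beta-lactamase reporter read.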

[3] = qHTS assay to identify small molecule agonists of the progesterone receptor (PR) signaling pathway - cell viability counter screen (AID 1346799; calls by dose curve; note: nearly all actives have a fitted effect of over 45% in size; note: potency is the fitted concentration of half-maximal effect)
Method in brief: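 HEK293T PR-UAS-bla, 3,000 cells/well, 2% charcoal-stripped FBS; 6 h settle, compound 16 h at 37C/5% CO2; LiveBLAzer 2 h RT, then CellTiter-Glo 30 min RT, luminescence read.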

[4] = qHTS assay to identify small molecule antagonists of the TGF-beta/Smad signaling pathway - cell viability counter screen (AID 1346824); note: nearly all actives have a fitted effect of over 50% in size; note: potency is the fitted concentration of half-maximal effect
Method in brief: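 SBE-bla HEK 293T cells, incubated overnight, then compound plus 0.25 ng/mL TGF-beta1 (stock added) for 5 hr at 37 C. Viability was read in the same wells by CellTiter-Glo luminescence after 30 min at room temperature.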

[5] = qHTS assay to identify small molecule agonists of the TGF-beta/Smad signaling pathway - cell viability counter screen (AID 1346829); note: nearly all actives have a fitted effect of over 45% in size; note: potency is the fitted concentration of half-maximal effect
Method in brief: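 Luminescence from CellTiter-Glo, read after a 30 min room-temperature incubation, gives cell viability of SBE-bla HEK 293T cells treated 5 hr with compounds at 37 C.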

[6] = qHTS assay to identify small molecule agonists of the TGF-beta/Smad signaling pathway (AID 1346859; active = well fitted activation curve with a large enough effect in the signal ratio in the repeat runs, not every such curve was filed as active; the % refers to the signal ratio; note: series mostly up to about 77 µM)
Method in brief: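 Read-out: fluorescence at 460 and 530 nm (405 nm excitation) after a 2 hr room-temperature incubation with beta-lactamase FRET substrate. SBE-bla HEK 293T cells had been treated with test compounds for 5 hr at 37 C.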

[7] = molecular target: Thyrotropin-releasing hormone receptor (Homo sapiens) (UniProt P34981); assay: qHTS assay to identify small molecule antagonists of the thyrotropin-releasing hormone receptor (TRHR) signaling pathway (AID 1346877; active = well fitted inhibition curve with a large enough effect in the repeat runs, not every such curve was filed as active; note: series mostly up to about 51 µM)
Sequence of Thyrotropin-releasing hormone receptor (Homo sapiens) (P34981 whole entry, looked up): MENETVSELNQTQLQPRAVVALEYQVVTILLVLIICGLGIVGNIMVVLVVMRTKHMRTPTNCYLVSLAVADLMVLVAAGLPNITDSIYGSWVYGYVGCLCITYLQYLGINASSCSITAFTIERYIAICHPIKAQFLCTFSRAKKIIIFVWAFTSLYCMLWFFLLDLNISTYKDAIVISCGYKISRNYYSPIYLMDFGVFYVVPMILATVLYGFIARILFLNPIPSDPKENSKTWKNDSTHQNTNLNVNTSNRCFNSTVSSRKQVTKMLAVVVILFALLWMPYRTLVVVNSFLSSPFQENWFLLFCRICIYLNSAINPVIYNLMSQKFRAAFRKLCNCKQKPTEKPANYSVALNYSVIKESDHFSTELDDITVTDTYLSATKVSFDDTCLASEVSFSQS
Method in brief: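 Cells (TRHR-HEK293) are plated and kept 18 h at 37 °C/5% CO2. A calcium-sensitive dye is added for 2 h, compound follows for 5 min at room temperature, and TRH is then given at 1 nM final.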

[8] = molecular target: Thyrotropin-releasing hormone receptor (Homo sapiens) (UniProt P34981); assay: qHTS assay to identify small molecule agonists of the thyrotropin-releasing hormone receptor (TRHR) signaling pathway (AID 1346891; calls by dose curve;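 note: HEK293 cells expressing TRHR with calcium dye readout; series mostly up to about 58 µM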)
Method in brief: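 HEK293/TRHR cells, 1500 per well, 18 h 37 °C; Ca dye 2 h 37 °C; pin-tool compound addition (agonist mode); kinetic fluorescence 3 min, 1 s reads; 15 concentrations, triplicate.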

[9] = molecular target: Progesterone receptor (Homo sapiens) (UniProt P06401); assay: qHTS assay to identify small molecule agonists of the progesterone receptor (PR) signaling pathway (AID 1346784; calls by dose curve; note: nearly all actives have a fitted effect of over 30% in size)
Sequence of Progesterone receptor (Homo sapiens) (P06401 whole entry, looked up): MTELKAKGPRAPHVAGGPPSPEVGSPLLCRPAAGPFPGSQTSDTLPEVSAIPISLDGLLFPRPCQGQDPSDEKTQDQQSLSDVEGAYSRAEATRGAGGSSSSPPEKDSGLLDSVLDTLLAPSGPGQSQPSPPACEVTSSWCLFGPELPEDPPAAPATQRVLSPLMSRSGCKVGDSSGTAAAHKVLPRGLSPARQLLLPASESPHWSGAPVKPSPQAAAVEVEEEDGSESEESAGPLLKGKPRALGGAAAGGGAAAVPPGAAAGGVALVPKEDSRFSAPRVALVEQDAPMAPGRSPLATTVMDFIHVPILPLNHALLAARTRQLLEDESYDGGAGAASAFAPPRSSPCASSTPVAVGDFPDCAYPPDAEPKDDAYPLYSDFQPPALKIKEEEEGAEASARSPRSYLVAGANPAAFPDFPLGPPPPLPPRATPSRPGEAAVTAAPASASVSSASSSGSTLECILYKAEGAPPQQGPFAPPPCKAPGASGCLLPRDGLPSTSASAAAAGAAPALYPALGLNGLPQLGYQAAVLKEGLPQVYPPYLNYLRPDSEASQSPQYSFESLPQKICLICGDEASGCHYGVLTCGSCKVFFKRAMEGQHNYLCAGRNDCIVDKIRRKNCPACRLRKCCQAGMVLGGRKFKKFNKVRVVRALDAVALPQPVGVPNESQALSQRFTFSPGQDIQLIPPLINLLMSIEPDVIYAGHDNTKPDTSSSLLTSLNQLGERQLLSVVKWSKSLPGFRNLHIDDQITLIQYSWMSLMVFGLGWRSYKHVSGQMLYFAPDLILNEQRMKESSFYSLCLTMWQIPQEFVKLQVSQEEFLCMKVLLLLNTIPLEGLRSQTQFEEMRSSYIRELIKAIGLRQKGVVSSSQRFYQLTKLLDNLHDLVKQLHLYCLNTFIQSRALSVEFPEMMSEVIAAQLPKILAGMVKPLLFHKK
Method in brief: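 HEK 293T PR-UAS-bla reporter cells, 2% charcoal-stripped FBS; 6 hr settle at 37C/5% CO2, compound (DMSO) 16 hr, LiveBLAzer B/G FRET substrate 2 hr RT, fluorescence intensity read.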

[10] = molecular target: Progesterone receptor (Homo sapiens) (UniProt P06401); assay: qHTS assay to identify small molecule antagonists of the progesterone receptor (PR) signaling pathway (AID 1346795; active = well fitted inhibition curve with a large enough effect in the signal ratio in the repeat runs, not every such curve was filed as active; the % refers to the signal ratio; note: potency is the fitted concentration of half-maximal effect)
Method in brief: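 Beta-lactamase reporter, HEK293T PR-UAS-bla line; 2% charcoal-stripped FBS; 6 hr pre-incubation, 37C/5% CO2. Compound + R5020 1 nM final, 16 hr. LiveBLAzer B/G FRET substrate, 2 hr RT; fluorescence intensity read.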

Measured: Potency

Nc1nc2ccccc2n1Cc1ccc(F)cc1
active: [1] 29.8 µM
not listed: [9] | [10]
inactive: all other assays above

CCCCCCCCNC(C)C(O)c1ccc(SC(C)C)cc1 (centres undefined)
active: [1] 33.5 µM | [2] 29.8 µM | [3] 29.8 µM | [4] 21.3 µM
inactive: [7] | [8]

OCCN1CCN(CC/C=C2/c3ccccc3Sc3ccc(C(F)(F)F)cc32)CC1
active: [2] 23.7 µM | [3] 29.8 µM
inactive: [1] | [4] | [6] | [7] | [8]

CCCCC(CC)COC(=O)c1ccccc1C(=O)O (centres undefined)
inactive: [1] | [2] | [4] | [5] | [8]

CC(=O)OCC(C)OC(C)=O (centres undefined)
not listed: [9] | [10]
inactive: all other assays above

CC(C)(C)c1ccc(C(=O)O)cc1
inactive: [1] | [2] | [3] | [4] | [5] | [6]

CCCCCCCCCCCCc1ccc(O)cc1
active: [1] 68.6 µM | [2] 54.5 µM | [3] 30.6 µM

C=CC(=O)OCC(CO)(COC(=O)C=C)COC(=O)C=C
active: [1] 17.3 µM and 27.3 µM | [2] 17.3 µM and 27.3 µM
inactive: [7] | [8]

CC[C@H]1O[C@]2(CC[C@@H]1C)C[C@@H]1C[C@@H](C/C=C(\C)C[C@@H](C)/C=C/C=C3\CO[C@@H]4[C@H](O)C(C)=C[C@@H](C(=O)O1)[C@]34O)O2
active: [1] 68 µM | [2] 68 µM | [4] 54.5 µM | [5] 54.5 µM
inactive: [7] | [8]

COc1cccc2c1C(=O)c1c(O)c3c(c(O)c1C2=O)C[C@@](O)(C(=O)CO)C[C@@H]3O[C@H]1C[C@H](N)[C@H](O[C@@H]2CCCCO2)[C@H](C)O1
active: [1] 23.7 µM
not listed: [9] | [10]
inactive: all other assays above

CCCCCCCCCCCC[N+](C)(C)CCCCCCCCCCCC
active: [1] 68.6 µM | [2] 43.3 µM | [3] 19.3 µM | [4] 43.6 µM
inactive: [7] | [8]

Cc1cc(N)c(S(=O)(=O)O)cc1Cl
not listed: [2] | [9] | [10]
inactive: all other assays above

NC(=O)N1C(=O)C(C(=O)c2cc(Cl)cs2)c2cc(F)c(Cl)cc21 (centres undefined)
active: [1] 24.3 µM | [3] 43.3 µM
inactive: [4] | [5] | [6] | [7] | [8]

O=C1C=CC(=O)N1
inactive: [6] | [7] | [8]
active: [1] 70.4 µM | [3] 62.8 µM

Cc1[nH]nc2c1N=C(c1ccccc1Cl)c1cc([N+](=O)[O-])ccc1N2
active: [1] 27.3 µM | [5] 4.36 µM

O=[N+]([O-])c1cc([N+](=O)[O-])c2ccc(S(=O)(=O)O)cc2c1O
active: [1] 19.2 µM
inactive: [3] | [5]

N=C1N=C(N)c2ccccc21
not listed: [2] | [9] | [10]
inactive: all other assays above

O=C(Oc1cccc2cccnc12)c1ccccc1
inactive: [1] | [4] | [5] | [7] | [8]

CN(C)c1ccc(C2(c3ccc(N(C)C)cc3)OC(=O)c3cc(N(C)C)ccc32)cc1
not listed: [2] | [9] | [10]
inactive: all other assays above

O=C(N/N=C/c1ccccc1O)c1ccncc1
active: [10] 10.6 µM
not listed: [1] | [2] | [3]
inactive: all other assays above

Clc1ccc2n[nH]nc2c1
inactive: [1] | [4] | [6] | [7] | [8]

O=c1cc(-c2ccc(O)cc2)oc2cc(O)cc(O)c12
inactive and 48.6 µM (active): [1]
inactive: [4] | [5] | [6] | [7] | [8]

O=C(O)c1cc(O)c2c(c1)C(=O)c1cccc(O)c1C2=O
inactive: [9] | [2] | [4] | [5]

CCCCC(CC)CN=C(N)NC(N)=NCCCCCCN=C(N)NC(N)=NCC(CC)CCCC (centres undefined)
active: [1] 23.7 µM | [4] 19 µM
inactive: [7] | [8]

CC(C)CCCCCCCCCCCCCCC(=O)O
not listed: [1] | [2] | [3]
inactive: all other assays above

CCCCC(CC)COP(=O)(O)OCC(CC)CCCC (centres undefined)
inactive: [1] | [4] | [5] | [6] | [7] | [8]
